# From PubChem BioAssay AID1906 (The Scripps Research Institute Molecular Screening Center, 2009)
# The campaign covered roughly 300,000 compounds. About 1,500 (0.5%) were called active. Many of the other results were omitted from the sample, so actives are more common in it than they were. A number with no mark means an inactive call.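 How the source made its calls: active means inhibition above the mean of all tested compounds plus 3 SD, set per screening campaign (cut at about 17% in these data); inactive means the rest.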
# Test system: cathepsin L1 (Fasciola hepatica)
# Test: CTSL1 protease inhibition, fluke enzyme – biochemical, QFRET, fluorogenic peptide substrate, counter-screen for PFM18AAP inhibitor project, primary screen (AID 1906);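 further: 0% = plate median of test compound wells and 100% = 1 µM Z-Phe-Ala-diazomethylketone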
# Settings: recombinant F. hepatica cathepsin L1, Z-Leu-Arg-MCA fluorescence; at 5.96 µM; active compounds read high
row,Structure (SMILES),inhibition
1,COn1c(=O)c(=O)n(OC)c2ccccc21,2.56%
2,CC[N+](C)(CC)CCC[n+]1c(-c2ccccc2)c2cc(N)ccc2c2ccc(N)cc21,108% (active)
3,COc1ccc(CN(C)C(=O)CC(c2ccccc2)c2ccccc2)cc1,2.03%
4,Cc1cc(=O)[nH]c(S)c1C#N,3.28%
5,O=C(NCc1ccco1)c1nc(-c2ccccc2)n(-c2ccccc2)n1,-1.81%
6,Cc1ccc(C2C(C#N)C(C#N)N3CCCN23)cc1 (configuration not stated),1.37%
7,CC(=O)N(CCCN(C)C)c1nc2ccc(C)cc2s1,2.99%
8,N#Cc1c(N2CCCCC2)nc(N)c2c(N)nc(SCC(=O)O)cc12,1.83%
9,O=C(Nc1nnc(CCc2ccccc2)s1)C1CCCO1 (configuration not stated),18% (active)
10,O=C1CSC(=S)N1c1ccc(O)cc1,2.41%
11,NC(=O)c1ccsc1NC(=O)COC(=O)Cc1n[nH]c(=O)c2ccccc12,2.85%
12,CCCCCCCNC(=O)C1(CC2CC(c3cccc(Br)c3)=NO2)CCN(C(=O)c2cc(OCC)c(OCC)c(OCC)c2)CC1 (configuration not stated),30% (active)
13,Cc1cc(NC(=O)CCC(=O)N(c2ccccc2)C(C(=O)NC2CCCC2)c2ccncc2)no1 (configuration not stated),-1.79%
14,CCOC(=O)c1ccc(-c2ccc(C(=O)Nc3cccnc3)o2)cc1,19% (active)
15,COc1cccc2sc(N(CCCN(C)C)C(=O)C(c3ccccc3)c3ccccc3)nc12,1.13%
16,CCOC(=O)c1cc2cc3ccccc3cc2oc1=O,0.07%
17,COc1ccc(NC(=O)CN2C(=O)COc3ccc(S(=O)(=O)N4CCOCC4)cc32)cc1,-1.53%
18,O=C(CN1CCN(S(=O)(=O)c2ccc(Cl)s2)CC1)NCc1ccc(Cl)cc1,-3.91%
19,CCC(NC(=O)c1ccccc1NC(=O)c1ccccc1)C(=O)NNC(=O)CSc1nc2ccccc2o1 (configuration not stated),31.7% (active)
20,Cc1cc(C)n(-c2nc(O)cc(=O)[nH]2)n1,-2.61%
21,CN(Cc1ccccc1)C(=O)CSc1nc2ccccc2[nH]1,2.91%
22,CC(C)(O)C(=O)NN(C(=O)c1ccccc1)c1cccc(Br)c1,-2.56%
23,Cc1cccc(NC(=O)CSc2nnc(CCNC(=O)OC(C)(C)C)o2)c1C,-2.25%
24,Cc1cccc2nc(CNc3ccc(F)cc3)cn12,-0.43%
25,Cc1cc(=O)[nH]c2nnnn12,0.51%
26,O=C(c1ccc(F)cc1)N1CCCC(C(=O)N2CCCCC2)C1 (configuration not stated),-2.4%
27,O=C(NNc1ccccn1)c1ccc(Cl)nc1,1.75%
